Results on 40 compounds are retold here after PubChem BioAssay (EPA / NIEHS).

Several values for one entry are separate records, joined by “and”; a condition that tells them apart may be missing. Equal entries are not always repeated. Activity calls are given as the source filed them. How the source made its calls: active means hit-call score of the fitted dose curve at least 0.9, where 1 is the maximum; inactive means score below 0.9.

Read-out in this test: Plasminogen Activator Inhibitor-1 (PAI1), SERPINE1 (gene 5054)
Kind of test: BSK_BF4T_PAI1: BioMAP Diversity Plus: BF4T Assay for Plasminogen Activator Inhibitor-1 (PAI1) Biomarker Activity (AID 2284273). To be noted: primary human bronchial epithelial cells with fibroblasts. Here is the method: BSK_BF4T is a cell-based, multiplexed-readout assay that uses bronchial epithelial cells and dermal fibroblasts, a human vascular primary cell, with measurements taken at 24 hours after chemical dosing in a microplate: 96-well plate.BSK_BF4T_PAI1 is an assay component measured in the BSK_BF4T assay. It measures PAI-1 antibody related to regulation of gene expression using ELISA technology.Data from the assay component BSK_BF4T_PAI1 was analyzed at the endpoint, BSK_BF4T_PAI1, in the positive analysis fitting direction relative to DMSO as the negative control and baseline of activity. Using a type of binding reporter, gain or loss-of-signal activity can be used to understand protein changes. To generalize the intended target to other relatable targets, this assay endpoint is annotated to the 'cytokine' intended target family, where the subfamily is 'plasmogen activator inhibitor'.
The levels of cell surface (or secreted, indicated by the prefix "s") biomarker endpoints were measured by ELISA. Overt cytotoxicity to cells in confluent adherent cultures (all systems other than the BT system) was assessed by measuring total protein levels using sulforhodamine B (SRB) staining in parallel cultures at the time of biomarker measurements, indicated as SRB endpoints. For proliferation assays for adherent cell types, individual cell types are cultured at sub-confluence and relative cell numbers quantified by SRB staining at time points optimized for each system (48 h: 3C and CASM3C systems; 72 h: BT and HDF3CGF systems; 96 h: SAg system). SRB was performed by staining cells with 0.1% SRB after fixation with 10% TCA and reading wells at 560 nm.Viability and proliferation of PBMC (T cells) was quantified by Alamar Blue reduction for the SAg and BT systems. For PBMC viability (referred to as PBMC Cytotoxicity within the assay endpoint names), cells were plated (75,000/well in a 96-well plate) and then chemical samples added for 1 h before addition of activators, SEB and TSST-1 (20 ng/mL final concentration each). Cells were incubated for 90 h. Then, Alamar Blue (20 uL/well) (Invitrogen, Cat DAL1100) was added for 6 h, and the plates were read with a fluorescence microplate reader at 546/580 nm (excitation/emission). For PBMC proliferation, cells were plated and activated as above but incubated for only 16 h prior to addition of Alamar Blue. Plates were read after 6 h.
In the case of `C=CC(=O)OCC(F)(F)C(F)(F)C(F)(F)C(F)(F)C(F)(F)C(F)(F)C(F)(F)C(F)F`, the outcome was inactive.

For `O=S(=O)(O)CCC(F)(F)C(F)(F)C(F)(F)C(F)(F)F`, the outcome was inactive. For `CCN(CCO)S(=O)(=O)C(F)(F)C(F)(F)C(F)(F)C(F)(F)C(F)(F)C(F)(F)C(F)(F)C(F)(F)F`, the outcome was inactive.

The term AC50 denotes the concentration giving half of the maximal activity seen. Take `O=S(=O)(Cl)C(F)(F)C(F)(F)C(F)(F)C(F)(F)C(F)(F)C(F)(F)C(F)(F)C(F)(F)F`: the AC50 is 44.9 µM (active) and 44.6 µM (active). Turning to `O=S(=O)(O)CCC(F)(F)C(F)(F)C(F)(F)C(F)(F)C(F)(F)C(F)(F)C(F)(F)C(F)(F)F`, the outcome was inactive.

Turning to `O=C(O)C(F)(F)C(F)(F)C(F)(F)C(F)(F)C(F)(F)C(F)(F)C(F)F`, the result was inactive. Regarding `OCCCC(F)(F)C(F)(F)C(F)(F)C(F)(F)C(F)(F)C(F)(F)C(F)(F)C(F)(F)F`, the concentration at half-maximal activity (AC50) was 20.7 µM (active) and 30 µM (active).

Take `CNS(=O)(=O)C(F)(F)C(F)(F)C(F)(F)C(F)(F)C(F)(F)C(F)(F)C(F)(F)C(F)(F)F`: the outcome was inactive.

Regarding `NC(=O)C(F)(F)C(F)(F)C(F)(F)C(F)(F)C(N)=O`, the outcome was inactive.

In the case of `NC(O)(C(F)(F)F)C(F)(F)F`, the outcome was inactive. Consider `OCC(F)(F)C(F)(F)C(F)(F)C(F)(F)C(F)(F)C(F)(F)CO`, for which the outcome was inactive. As for `O=C(Cl)C(F)(F)C(F)(F)C(F)(F)C(F)(F)C(F)(F)C(F)(F)C(F)(F)F`, the result was inactive. Turning to `O=C(O)C(F)(F)C(F)(F)C(F)(F)OC(F)(F)F`, the result was inactive. As to `COC(F)(C(F)F)C(F)(F)F` (stereo not given), the outcome was inactive. In the case of `OCCCCC(F)(F)C(F)(F)C(F)(F)C(F)(F)F`, the outcome was inactive.

As to `C=C(C)C(=O)OCC(F)(F)C(F)(F)C(F)(F)C(F)F`, the outcome was inactive. Same read-out and setting: next, `NCC(F)(F)C(F)(F)C(F)(F)C(F)(F)C(F)(F)C(F)(F)F`: “inactive”. On the same count and under the same terms, the value for `OCC(F)(F)C(F)(F)C(F)(F)CO` was “inactive”; that for `O=C(O)C(F)(F)OC(F)(F)C(F)(F)OC(F)(F)C(F)(F)OC(F)(F)F` was “inactive”.

As for `NC(=O)C(F)(F)C(F)(F)C(F)(F)F`, the result was inactive.

In the case of `O=S(=O)(OCC(F)(F)F)C(F)(F)C(F)(F)C(F)(F)C(F)(F)F`, the outcome was inactive. The same measure, in the same setting: next, `OCC(O)CC(F)(F)C(F)(F)C(F)(F)C(F)(F)C(F)(F)C(F)(F)C(F)(F)C(F)(F)F` (stereo not given): “inactive”. `C=CC(=O)OCC(F)(F)C(F)(F)C(F)(F)COC(=O)C=C`: the AC50 is 20.7 µM (active) and 23.4 µM (active). Take `OCC(F)(F)C(F)(F)C(F)(F)C(F)(F)C(F)(F)C(F)(F)C(F)(F)C(F)(F)CO`: the AC50 was 15.1 µM (active) and 13.6 µM (active). Consider `O=C(O)CCC(F)(F)C(F)(F)C(F)(F)F`, for which the outcome was inactive. Turning to `FC(F)(F)C(F)(F)C(F)(F)C(F)(F)C(F)(F)C(F)(F)CC[Si](Cl)(Cl)Cl`, the result was inactive. Take `O=C(O)CCC(F)(F)C(F)(F)C(F)(F)C(F)(F)C(F)(F)C(F)(F)C(F)(F)F`: the outcome was inactive. Take `OCC(O)CC(F)(F)C(F)(F)C(F)(F)C(F)(F)F` (stereo not given): the result was inactive.

Turning to `NC(=O)C(F)(F)C(F)(F)C(F)(F)C(F)(F)C(F)(F)C(F)(F)C(F)(F)F`, the result was inactive. Turning to `FC(F)(F)C(F)(F)C(F)(F)CC1CO1` (stereo not given), the outcome was inactive. Regarding `OC(O)C(F)(F)C(F)(F)F`, the outcome was inactive. Consider `NC(=O)C(F)(F)C(F)(F)C(F)(F)C(F)F`, for which the result was inactive.

Take `CN(C(=O)C(F)(F)C(F)(F)C(F)(F)F)[Si](C)(C)C`: the outcome was inactive. Regarding `FC(F)(F)C(F)(F)C(F)(F)C(F)(F)C(F)(F)C(F)(F)C(F)(F)CCI`, the outcome was inactive. For `C[Si](Cl)(Cl)CCC(F)(F)C(F)(F)C(F)(F)C(F)(F)C(F)(F)C(F)(F)F`, the outcome was inactive. Regarding `C=CC(=O)OCCC(F)(F)C(F)(F)C(F)(F)C(F)(F)F`, the result was inactive. Still for that read-out and setting: the value for `NCC(F)(F)C(F)(F)C(F)(F)C(F)(F)C(F)(F)C(F)(F)C(F)(F)C(F)(F)F` was “inactive”. With `O=C(F)C1(F)C(F)(F)C(F)(F)C(F)(F)C(F)(F)C1(F)F`, the outcome was inactive. With `NS(=O)(=O)C(F)(F)C(F)(F)C(F)(F)C(F)(F)C(F)(F)C(F)(F)F`, the result was inactive. The same measure, in the same setting: next, `CO[Si](C)(CCC(F)(F)C(F)(F)C(F)(F)C(F)(F)C(F)(F)C(F)(F)F)OC`: “inactive”.
